# Measurements taken from PubChem BioAssay (NCI).
# The panel holds about 83,000 compounds, 20% with a hit somewhere; the sample as a whole holds those more often.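 Compound tested at a single concentration for 48 hours in 96-well plates; a percent growth value below 10 was scored as active.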 Unmarked numbers belong to inactive results. Calls of active or inactive are those of the source.
# Legend:
# Assay in all cases: NCI-60 one-dose screen, 48 h (100 = growth as untreated, 0 = no growth, -100 = all killed)
# Details in all cases: 10 µM unless noted
# [1] = tested on: NCI-H23 lung
# [2] = tested on: NCI-H226 lung
# [3] = tested on: NCI-H322M lung
# [4] = tested on: HOP-62 NSCLC
# [5] = tested on: NCI-H460 lung
# [6] = tested on: HOP-92 NSCLC
# [7] = tested on: NCI-H522 lung
# [8] = tested on: A549/ATCC NSCLC
# [9] = tested on: COLO 205 colon
# [10] = tested on: DU-145 prostate
# [11] = tested on: MALME-3M melanoma
# [12] = tested on: MDA-MB-231 breast
# [13] = tested on: RXF 393 renal
# [14] = tested on: SF-268 CNS
# [15] = tested on: SF-295 CNS
# [16] = tested on: SF-539 CNS
# [17] = tested on: UACC-257 melanoma
# [18] = tested on: M14 melanoma
# [19] = tested on: K-562 leukemia
# [20] = tested on: 786-0 renal
SMILES,growth [1],growth [2],growth [3],growth [4],growth [5],growth [6],growth [7],growth [8],growth [9],growth [10],growth [11],growth [12],growth [13],growth [14],growth [15],growth [16],growth [17],growth [18],growth [19],growth [20]
CCN1CCN(Cc2ccc(NC(=O)Nc3nc4ccc(Oc5ccnc(C(=O)NC)c5)cc4s3)cc2C(F)(F)F)CC1,-12.2% (active),-1.71% (active),17.1%,-13% (active),-66.7% (active),-68.3% (active),-46.5% (active),-41.7% (active),-40.5% (active),-16.1% (active),-68% (active),-78.4% (active),-88.4% (active),-47.3% (active),-23.9% (active),-85.2% (active),-49.2% (active),-76.2% (active),–,–
Cn1c2ccccc2c2c3c(c4c5ccccc5[nH]c4c21)C(=O)N(N)C3=O,46.1%,53.4%,85.1%,44.3%,17.5%,80%,50.2%,66.4%,56.8%,57.4%,69.2%,82.9%,67.9%,45.8%,27.1%,20.2%,76.8%,37.2%,49.7%,–
CN1CCN(c2ccc3nc(-c4ccc5nc(-c6ccc(OCCC(C)(C)C)cc6)[nH]c5c4)[nH]c3c2)CC1,-3.61% (active),95.3%,40.7%,21.5%,-80% (active),69.6%,-38% (active),-45.3% (active),5.08% (active),-80.9% (active),18.2%,-33.3% (active),-72.1% (active),56.6%,50.9%,-72.3% (active),110%,-11.2% (active),–,-60.2% (active)
CNC(=O)c1cc(Oc2ccc3nc(NC(=O)Nc4ccc(N5CCC(N(C)C)CC5)cc4)sc3c2)ccn1,88.1%,94.9%,88.9%,93.5%,81.6%,74.7%,117%,79.8%,80%,74.1%,56.1%,85.6%,61.5%,84.7%,98.9%,73.4%,105%,94%,2.09% (active),–
CN1CCN(Cc2ccc(NC(=O)c3[nH]ncc3Nc3ccnc4ccsc34)cc2)CC1,15.4%,5.11% (active),20%,40.4%,8.74% (active),76.2%,47.2%,24.1%,18.9%,14.7%,60.6%,12.6%,-44.9% (active),20.3%,56.6%,2.32% (active),85.7%,48.9%,26.5%,–
O=C1C2CC=CCC2C(=O)N1CNc1ccc(Cl)cc1 (centres undefined),94.2%,90.5%,–,86.4%,107%,62.9%,74.7%,93.6%,115%,106%,87.6%,92.8%,92%,96.9%,106%,86.5%,101%,94.2%,84.6%,89.4%
C[C@@H]1CC[C@@H]2[C@@H]1[C@H](OC(=O)/C=C/c1ccccc1)[C@]1(c3ccccc3)C[C@@H](OC(=O)CO)[C@@]2(C)O1,102%,88.8%,88%,101%,92%,78.8%,88.5%,80.2%,107%,102%,108%,97.2%,60.6%,52.5%,96.4%,102%,86%,105%,–,98%
CN(CC(=O)N(Cc1ccc(C2CCCCC2)cc1)c1ccc(C(=O)NO)cc1)S(=O)(=O)c1c(F)c(F)c(F)c(F)c1F,53.9%,100%,90%,103%,99.5%,95%,45.3%,102%,67.9%,78.3%,86.4%,40.3%,71.2%,87%,108%,92.7%,102%,67.9%,20.6%,–
O=C(CNC1C2CC3CC(C2)CC1C3)Sc1nnc2sc3ccccc3n12 (centres undefined),95%,91.3%,113%,104%,97.9%,46.2%,96.4%,108%,106%,110%,95.2%,81.5%,114%,101%,94.2%,94.3%,116%,104%,–,–
Cc1ccc2c(NCCCN(C)C)c3c(C)nn(C)c3nc2c1,51.6%,41.7%,34.5%,41.1%,8.82% (active),30%,28.3%,13.7%,13.4%,–,52.7%,47.6%,–,33.2%,30.2%,36.5%,31.8%,42.5%,9.48% (active),37.1%
COc1ccc(-c2cn3c(-c4ccc(OC)cc4)cnc3c(Oc3ccc4c(C)cc(=O)oc4c3)n2)cc1,33%,70.7%,82%,40.9%,26.4%,-13.6% (active),39.6%,16.5%,56.1%,29.5%,26.7%,6.29% (active),-20.8% (active),65.7%,23.3%,-21.1% (active),29.2%,38.6%,–,–
CS(=O)(=O)c1ccc(-c2cnc3ccc(-c4cccc(S(C)(=O)=O)c4)nn23)cc1,44%,65.1%,32.8%,59.2%,21.4%,16%,58.4%,31%,46.2%,27.9%,35.3%,49.4%,9.52% (active),36.3%,53.7%,24%,58.1%,42.8%,46.9%,–
COC(/C=C/c1ccc([N+](=O)[O-])cc1)OC,96.5%,106%,101%,114%,112%,85%,86.9%,95.4%,110%,119%,109%,91.2%,87.5%,106%,106%,–,90.8%,77.2%,105%,–
C/C=C/C(N)=O,96.9%,93.4%,93.4%,109%,102%,91.1%,104%,106%,107%,106%,99.7%,108%,108%,104%,106%,101%,108%,95.5%,109%,–
CNC(=O)c1cc(Oc2ccc3nc(NC(=O)Nc4ccc(CN5CCOCC5)c(C(F)(F)F)c4)sc3c2)ccn1,-4.08% (active),17.3%,49.6%,44.6%,9.7% (active),-7.77% (active),22.4%,20.9%,21%,31.5%,8.17% (active),28.8%,44.6%,34.9%,11%,16.5%,18%,23.2%,5.93% (active),–
CN1C2CCC1/C(=C\c1ccc(Cl)cc1)C1=C2[C@@H](c2ccc(Cl)cc2)C(C#N)=C(N)O1 (some centres undefined),83.5%,88.2%,89.9%,88.9%,91.6%,70.4%,78.3%,83.1%,87.5%,94.5%,88%,104%,68.8%,85%,97.8%,94.2%,85.9%,95.2%,–,93.2%
